Reference: PMC4336329 (PLoS ONE, 2015)
Hit rate of the full screen: of about 310,000 compounds, about 14,000 (4.5%) showed an effect of 50% or more. Effects have a minus sign here. The sample holds strong results, similar compounds and a random draw of the others, so the mix is not that of the screen.

Each molecule was assayed against human ether-à-go-go-related gene (hERG) potassium channel (human, UniProt Q12809) (assay: primary screen, population patch clamp on CHO cells stably expressing hERG; higher = less effect of the substance).
human ether-à-go-go-related gene (hERG) potassium channel, sequence (Q12809 whole entry, looked up): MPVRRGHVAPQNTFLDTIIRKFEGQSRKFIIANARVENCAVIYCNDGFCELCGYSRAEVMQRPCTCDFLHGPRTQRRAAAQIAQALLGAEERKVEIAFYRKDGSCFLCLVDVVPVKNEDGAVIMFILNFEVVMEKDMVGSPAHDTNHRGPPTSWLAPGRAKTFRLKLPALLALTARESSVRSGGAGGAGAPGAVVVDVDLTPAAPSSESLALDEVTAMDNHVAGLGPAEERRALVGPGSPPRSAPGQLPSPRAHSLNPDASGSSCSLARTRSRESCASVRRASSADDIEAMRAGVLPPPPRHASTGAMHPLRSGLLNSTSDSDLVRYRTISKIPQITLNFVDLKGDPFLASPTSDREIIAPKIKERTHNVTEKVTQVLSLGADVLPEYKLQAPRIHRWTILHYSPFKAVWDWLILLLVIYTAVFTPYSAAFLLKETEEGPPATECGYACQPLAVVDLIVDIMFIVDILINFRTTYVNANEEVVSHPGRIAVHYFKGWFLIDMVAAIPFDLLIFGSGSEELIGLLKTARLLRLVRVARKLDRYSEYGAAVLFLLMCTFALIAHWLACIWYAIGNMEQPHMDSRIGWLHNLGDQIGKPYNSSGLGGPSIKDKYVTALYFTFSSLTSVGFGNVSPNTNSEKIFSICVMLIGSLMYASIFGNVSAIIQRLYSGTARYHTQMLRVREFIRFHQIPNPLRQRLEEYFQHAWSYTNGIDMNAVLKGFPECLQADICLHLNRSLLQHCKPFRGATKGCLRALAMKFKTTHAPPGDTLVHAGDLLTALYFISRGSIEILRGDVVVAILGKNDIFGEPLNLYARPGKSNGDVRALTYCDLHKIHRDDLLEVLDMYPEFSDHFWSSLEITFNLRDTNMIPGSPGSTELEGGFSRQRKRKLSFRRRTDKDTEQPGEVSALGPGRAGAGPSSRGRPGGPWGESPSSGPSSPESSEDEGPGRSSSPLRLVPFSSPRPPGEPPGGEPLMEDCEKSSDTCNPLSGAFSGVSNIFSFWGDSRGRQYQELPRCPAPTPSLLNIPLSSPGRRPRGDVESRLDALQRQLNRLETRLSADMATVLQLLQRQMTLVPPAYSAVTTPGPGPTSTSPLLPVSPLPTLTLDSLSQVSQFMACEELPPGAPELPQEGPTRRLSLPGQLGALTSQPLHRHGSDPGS
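Also: peak tail current of the secondary pulse compared with the same well before compound.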

In order of falling “hERG current change (%, negative = inhibition) at 10uM” value:
1. CCOC(=O)c1c(S(=O)(=O)N2CCCC(C(=O)Nc3ccc(C)cn3)C2)c(C)n(C)c1C (stereo not shown)  19.7%
2. COc1ccc(NC(=O)C/C(C)=N/NC(=O)c2cnccn2)cc1  15.5%
3. CCc1ccc(N=C2NC(=O)/C(=C/c3ccc(OCC(=O)O)cc3)S2)cc1  14.6%
4. CC1(OC(=O)CCc2ccccc2)C(=O)C=C2C=C(c3ccc(C#N)cc3)N(c3ccccc3)C=C2C1=O (stereo not shown)  14.3%
5. COC(C(=O)N/N=C(\C)c1ccc(C(C)(C)C)cc1)c1ccccc1 (stereo not shown)  13.1%
6. CCS(=O)(=O)N1CCN(Cc2ccccc2OC)CC1.O=C(O)C(=O)O  11.7%
7. NS(=O)(=O)c1ccc(CCNC(=O)c2cccc([N+](=O)[O-])c2)cc1  11.2%
8. O=c1c2ccccc2ncn1-c1ccc([N+](=O)[O-])cc1[N+](=O)[O-]  10.7%
9. O=C(N/N=C/c1ccccn1)C(O)c1ccccc1 (stereo not shown)  9.82%
10. C[C@]12CCC(=O)C=C1CC[C@@H]1[C@@H]2C(=O)C[C@]2(C)C(=O)CC[C@@H]12  7.99%
11. Cn1c(=O)n(C)c2cc(N3CCOCC3)c(NC(=O)c3cccc(Cl)c3)cc21  5.25%
12. CC(C)Cn1c(SCC(=O)N2CC(=O)Nc3ccccc32)nc2ccccc21  4.27%
13. Nc1ccc(-n2cnc3cc([N+](=O)[O-])ccc32)cc1  1.35%
14. CCOC(=O)N/N=C/C(Cl)=C/c1ccccc1  0.407%
15. COc1ccccc1NC(=O)CCCC(=O)OCC(F)(F)C(F)F  -1.37%
16. CCCN(CC1CC1)C(=O)CCc1nnc(C(OC)c2ccccc2)o1 (stereo not shown)  -4.58%
17. O=c1c2ccccc2ncn1-c1ccc(Cl)cc1[N+](=O)[O-]  -4.65%
18. CC1(OC(=O)CCc2ccccc2)C(=O)C=C2C=C(c3ccc(C#N)cc3)N(CCc3c[nH]c4ccccc34)C=C2C1=O (stereo not shown)  -7.98%
19. C=CCOC(=O)C1=C(C)NC(=O)NC1c1ccc2c(c1)OCO2 (stereo not shown)  -11.9%
20. O=C(c1ccc([N+](=O)[O-])cc1[N+](=O)[O-])n1cnc2ccccc21  -16.4%
21. O=[N+]([O-])c1ccccc1-n1cnc2ccccc21  -18.2%
22. O=[N+]([O-])c1ccc2c(c1)ncn2-c1ccccc1  -21.6%
23. Cc1cccc(OCC(=O)N/N=C2/SCC(=O)N2Cc2ccco2)c1  -25.4%
24. CC(C)CN1C=C2C(=O)C(C)(OC(=O)CCc3ccccc3)C(=O)C=C2C=C1c1ccc(C#N)cc1 (stereo not shown)  -26.9%
25. Cc1ccc(OCC(=O)N/N=C2/SCC(=O)N2Cc2ccco2)cc1  -28%
26. C=CCN1C=C2C(=O)C(C)(OC(=O)CCc3ccccc3)C(=O)C=C2C=C1c1ccc(C#N)cc1 (stereo not shown)  -28.8%
27. COc1ccc(NC(=S)NC2CC3CCC(C2)N3Cc2ccco2)cc1 (stereo not shown)  -30.1%
28. O=C(NCc1ccc2c(c1)OCO2)C1CCCN(C(=O)c2ccc(Cl)cc2)C1 (stereo not shown)  -34.4%
29. CCN(CC)CCCN1C=C2C(=O)C(C)(OC(=O)CCc3ccccc3)C(=O)C=C2C=C1c1ccc(C#N)cc1 (stereo not shown)  -37.6%
30. CC1(OC(=O)CCc2ccccc2)C(=O)C=C2C=C(c3ccc(C#N)cc3)N(CC3CC3)C=C2C1=O (stereo not shown)  -44.6%
31. CC1(OC(=O)CCc2ccccc2)C(=O)C=C2C=C(c3ccc(C#N)cc3)N(C3CCCC3)C=C2C1=O (stereo not shown)  -49.7%
32. CC1(OC(=O)CCc2ccccc2)C(=O)C=C2C=C(c3ccc(C#N)cc3)N(CCN3CCOCC3)C=C2C1=O (stereo not shown)  -49.9%
33. CC1(OC(=O)CCc2ccccc2)C(=O)C=C2C=C(c3ccc(C#N)cc3)N(C3CC3)C=C2C1=O (stereo not shown)  -51.7%
34. CC1(OC(=O)CCc2ccccc2)C(=O)C=C2C=C(c3ccc(C#N)cc3)N(CCc3ccccn3)C=C2C1=O (stereo not shown)  -51.8%
35. Cc1cccc(-n2cnc3cc([N+](=O)[O-])ccc32)c1  -51.9%
36. O=[N+]([O-])c1ccc(-n2cnc3ccccc32)c([N+](=O)[O-])c1  -57.8%
37. O=C(COc1ccc(Br)cc1)N/N=C1/SCC(=O)N1Cc1ccco1  -59.8%
38. O=c1c2ccccc2ncn1-c1ccc(Br)cc1[N+](=O)[O-]  -61.4%
39. CC(C)OCCCN1C=C2C(=O)C(C)(OC(=O)CCc3ccccc3)C(=O)C=C2C=C1c1ccc(C#N)cc1 (stereo not shown)  -71.3%
40. COCCN1C=C2C(=O)C(C)(OC(=O)CCc3ccccc3)C(=O)C=C2C=C1c1ccc(C#N)cc1 (stereo not shown)  -72.4%
